High-throughput results (PubChem)
Only some compounds are listed: those with a hit (about 2% of all), similar ones and a draw of the others.
TCR CD3 inh = inhibitors of human TCR-CD3 interaction, primary screen, biochemical, fluorescence, TAMRA-labeled TCR probe. inhibition, % at 9.4 µM. hit rate 0.37% among 360,000. AID 651800, 2012; in the data active = inhibition above about 19%;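 also: recombinant mutant TCR 2C K166C tagged with TAMRA read by polarization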
Rin1 Abl inh = inhibitors of Rin1-Abl protein binding, primary screen, biochemical, TR-FRET; hit rate 0.4% among 360,000; AID 588664, 2011; Tyrosine-protein kinase ABL1 (Homo sapiens) + Ras and Rab interactor 1 (Homo sapiens), …; inhibition, % at 7.35 µM; in the data active = inhibition above about 5%, passing the limit was not always enough
LEDGF integ inh = blockers of LEDGF/p75-dependent integrase strand transfer – biochemical, TR-FRET, high throughput, primary screen. hit rate 0.64% among 370,000. inhibition, % at 3.7 µM. TR-FRET IN-LEDGF/p75 DNA integration, Eu/Cy5. HIV-1 integrase (with human LEDGF/p75);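 active = inhibition above the screen-wide mean plus 3 SD, cut at about 13% in these data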;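 also: signal is the Cy5 over europium emission ratio at 671 and 618 nm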
UHRF1 MBD2 ctr = UHRF1 methylated DNA binding inhibitors, primary screen, counter-screen for MBD2 inhibitor project, biochemical, TR-FRET, human UHRF1, single concentration | E3 ubiquitin-protein ligase UHRF1 (Homo sapiens), Q96T88 | UHRF1 binding to methylated oligo | inhibition, % at 4.4 µM | hit rate 0.75% among 370,000; in the data active = inhibition above about 21%;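 also: UHRF1 SRA domain binding a hemimethylated CpG hairpin DNA probe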
MBD2 DNA inh = inhibitors of MBD2 binding to methylated DNA, primary screen, biochemical, TR-FRET, DNA-binding domain, human. Methyl-CpG-binding domain protein 2 (Homo sapiens), Q9UBB5. MBD2 binding to methylated oligonucleotide. inhibition, % at 4.4 µM. hit rate 0.31% among 370,000. AID 686964, 2013; in the data active = inhibition above about 13%
Target sequence (Q9UBB5 whole entry, looked up, the tested form may be a part): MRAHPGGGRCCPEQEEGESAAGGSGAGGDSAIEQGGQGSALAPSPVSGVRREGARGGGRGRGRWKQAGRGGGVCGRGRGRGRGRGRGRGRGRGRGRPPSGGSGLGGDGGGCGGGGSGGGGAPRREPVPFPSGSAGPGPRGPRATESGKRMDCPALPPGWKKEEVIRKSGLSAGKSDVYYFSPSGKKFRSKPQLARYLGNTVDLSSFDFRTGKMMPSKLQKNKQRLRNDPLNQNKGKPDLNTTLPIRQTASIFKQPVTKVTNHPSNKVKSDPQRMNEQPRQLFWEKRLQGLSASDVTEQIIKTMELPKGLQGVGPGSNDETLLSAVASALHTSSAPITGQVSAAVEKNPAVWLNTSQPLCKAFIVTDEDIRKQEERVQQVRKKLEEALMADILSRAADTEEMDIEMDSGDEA
IN multimer act = HIV-1 IN multimer formation enhancers, counter-screen for LEDGF/p75 integration inhibitor project, biochemical, TR-FRET; shares compounds with LEDGF integ inh; TR-FRET HIV-1 integrase multimerization; activation, % at 7.7 µM; hit rate 17% among 2,000; in the data active = activation above about 8.9%
TR-FRET interf = TR-FRET optical interference artefacts, confirmation, artefact control for LEDGF/p75-dependent integration inhibitor project, biochemical, HIV-1 IN multimerization | 2,000 tested, under 10 active | inhibition, % at 7.7 µM | shares compounds with LEDGF integ inh | AID 1053135, 2014 | TR-FRET optical interference counterscreen;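 active = inhibition above the mean over all tested compounds plus 3 SD, which no compound reached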
LEDGF integ conf = inhibitors of HIV-1 IN-LEDGF/p75 DNA integration, confirmation, biochemical, TR-FRET. AID 1053136, 2014. hit rate 36% among 2,000. inhibition, % at 3.7 µM. shares compounds with LEDGF integ inh. TR-FRET LEDGF/p75-dependent HIV-1 integration; in the data active = inhibition above about 14%
Numbers stand for hits; . = inactive; / = not tested or not shown.

SMILES | TCR CD3 inh | Rin1 Abl inh | LEDGF integ inh | UHRF1 MBD2 ctr | MBD2 DNA inh | IN multimer act | TR-FRET interf | LEDGF integ conf
Cc1ccc(-n2c(SCC(=O)N/N=C/c3ccccc3OCC(=O)O)nc3ccccc3c2=O)cc1 | . | . | 68 | . | . | . | . | .
NC(=O)C1CCCN(CC(O)COCc2ccc(Cl)cc2)C1 (stereo not drawn) | . | . | 78 | . | . | . | . | .
O=C(CN1CCN(S(=O)(=O)c2ccc(Cl)cc2)CC1)NC1CC1 | . | . | 34 | . | . | . | . | .
Nn1cnnc1N/N=C/c1ccc(F)cc1 | . | . | 64.7 | . | . | . | . | .
N#CC1=C(N)Oc2cc(O)c(C=Nc3ccccc3)cc2C1c1ccccc1 (stereo not drawn) | . | . | 20 | . | . | . | . | 19
CC(C)CCOP(=O)(c1ccc(N(C)C)cc1)C(O)c1ccccc1F (stereo not drawn) | . | . | 21 | . | . | . | . | .
CC1(C)Oc2ccc(C(=O)NC3CCCC3)cc2NC1=O | / | / | . | . | . | / | / | /
Cc1cc(NC(=O)CSC2=NS(=O)(=O)c3ccccc3N2)no1 | . | . | . | . | . | / | / | /
COc1cccc(=O)c2c(C)n(C)c(C)c12 | . | . | 36 | 22 | . | . | . | .
O=C(COC(=O)c1ccc(Br)o1)NCCCc1ccccc1 | . | . | . | . | . | / | / | /
Cc1cc(C(=O)Nn2cnnc2)ccc1[N+](=O)[O-] | . | . | . | . | . | / | / | /
O=C(Nc1ccccc1Cl)c1cc(C2CCCCN2C(=O)CCCc2ccccc2)on1 (stereo not drawn) | . | . | . | . | . | / | / | /
COc1ccc(C)cc1N | . | / | . | . | . | / | / | /
CCCN(CCC)C(=S)NC(=O)c1ccc(Cl)cc1Cl | . | . | 16 | . | . | . | . | .
CCOc1ccc(-n2c(SCC(=O)c3ccc4ccccc4c3)nnc2-c2ccco2)cc1 | / | / | . | . | . | / | / | /
COc1c2c(c(CCC(=O)O)c3c1C=CC(C)(C)O3)OC(C)(C)C=C2 | . | . | . | . | . | / | / | /
O=Cc1coc2ccc3ccccc3c2c1=O | . | . | 16 | . | . | . | . | 54
Cc1ccc(S(=O)(=O)N(C)c2ccccc2C(=O)Nc2c(F)cccc2F)cc1 | . | . | 36.3 | . | . | . | . | .
COC(=O)C[C@@H]1C=C[C@@H](NC(=O)NC2CCCC2)[C@@H](CO)O1 | . | / | . | . | . | / | / | /
CN(C(=O)c1cccc(NC(=O)Cc2cccc(NC(=O)C3CCN(C(=O)c4ccccc4)CC3)c2)c1)C1CC1 | . | . | . | . | . | / | / | /
CCC1=NN(C(=O)c2ccc(Br)cc2)C(O)(c2ccccc2)C1 (stereo not drawn) | . | . | . | . | . | / | / | /
CCCc1nc2ccc(C)cn2c1Cc1ccc(C)cc1 | . | . | 13.9 | 20.7 | . | . | . | .
COc1ccc(OC)c(N2C(=O)CC(Cc3ccc(C)cc3)C2=O)c1 (stereo not drawn) | . | . | . | . | . | / | / | /
COC(=O)c1oc2ccccc2c1NC(=O)c1ccccc1O | . | . | . | . | . | / | / | /
C[n+]1c(-c2ccccc2)cc2c(=Cc3ccc([N+](=O)[O-])cc3)c3ccccc3n21 | . | . | 25 | . | . | . | . | 48
CN(C(=O)COC(=O)c1cncc(Br)c1)C1CCCCC1 | . | . | 16 | . | . | . | . | .
COc1ccccc1CNc1ccc2c(c1)OC[C@H](CC(C)C)NS2(=O)=O | . | / | 20.3 | . | . | . | . | .
